Compounds with a hit are over-represented: about 19% of the library has one in this group of screens.
IL1B secr inh: inflammasome signaling inhibition, IL-1 beta readout | activity change, % at 57.5 µM | 360,000 tested, 4.7% active | THP-1 LPS/ATP IL-1B secretion, AlphaLISA, 16 h; hits give low values; in the data active = activity change below about -50%; inconclusive = mostly about -30% to -49%
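Secreted IL-1B measured by AlphaLISA bead assay after 16 h compound exposure of THP-1 cells; compounds (final up to 57.5 uM) added 1 h before LPS (250 ng/mL) and ATP (1.25 mM) stimulation; lower signal means less secretion.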
ELG1 repair inh: ELG1-dependent DNA repair inhibition. HEK293T ELG1-luciferase reporter, luminescence, 16 h; DNA damage induced by 5-fluorouridine. Potency, µM (highest dose often 46.1 µM), hits mostly inhibitors. 330,000 tested, 2.3% active. AID 504467; also: nearly all actives have a fitted effect of over 55% in size
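Reporter activity after DNA damage by 5-fluorouridine is monitored. Compound-treated cells incubate 16 hr at 37 °C, then ONE-Glo is added for 30 min before luminescence reading.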
HT1080 IDH1KD tx: HT-1080 IDH1 knockdown cell toxicity (counter line) | Potency, µM (top dose mostly 46.1 µM), usual class: cytotoxic | HT-1080 IDH1 knockdown viability, ATP luminescence, 48 h | 360,000 tested, 2% active
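Cytotoxicity counter-line: IDH1KD HT-1080, 48 h, CellTiter-Glo. Curves classed by r2, magnitude and activity.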
TDP1 cell CPT: growth inhibition of DT40 Tdp1-/-;hTDP1 cells with camptothecin (screen for TDP1 inhibitors); chicken DT40 Tdp1-/-;hTDP1 cells + 20 nM CPT, ATP luminescence, 48 h; 420,000 tested, 12% active; Potency, µM (top dose mostly 46.2 µM), actives largely listed as inhibitors; also: nearly all actives have a fitted effect of over 55% in size
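Chicken DT40 Tdp1-/- cells stably complemented with human TDP1 were seeded at 400 cells/well in medium containing 20 nM camptothecin, exposed to pin-transferred compounds, and grown at 37 °C for at least 48 hr. Viability was read as ATP luminescence.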
TDP1 cell noCPT: qHTS for Inhibitors of human tyrosyl-DNA phosphodiesterase 1 (TDP1): qHTS in cells in absence of CPT; DT40 Tdp1-/- hTDP1 cells, no CPT, ATP luminescence, 48 h; 420,000 tested, 15% active; Potency, µM (titrated, usually from 46.2 µM), hits mostly inhibitors; also: nearly all actives have a fitted effect of over 55% in size
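Growth of hTDP1-complemented DT40 Tdp1-knockout cells is measured by ATP luminescence after at least 48 hr compound exposure at 37 °C, with DMSO substituting for the 20 nM CPT used in the parallel screen.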
HT1080NT lethal: kills 2HG-producing HT-1080-NT fibrosarcoma cells. AID 686970. HT-1080-NT fibrosarcoma viability, CellTiter-Glo ATP luminescence, 48 h. 360,000 tested, 1.6% active. Potency, µM (series often up to 46.1 µM), usual class: cytotoxic;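 also: NT is the 2HG producing partner of a matched IDH1 knockdown line; nearly all actives have a fitted effect of over 55% in size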
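Luminescent CellTiter-Glo readout after 48 hours of compound exposure at 37 degrees C defined viability of HT-1080-NT cells. Activity was normalized to DMSO wells and cell-free media wells; concentration-response curves were fitted and assigned curve classes.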
Hits are given with their value; . = inactive; ? = inconclusive; / = not tested or not shown; [ ] = another dose, or the depositor's remark. Unless noted, calls follow the shape of the dose curve; as a rule, active = well fitted curve in the direction sought with a large enough effect; inconclusive = small, poorly fitted or top-dose-only effect, or another doubt; inactive = no such curve, though single readings can be large; an effect the other way counts as inactive or inconclusive.

SMILES	IL1B secr inh	ELG1 repair inh	HT1080 IDH1KD tx	TDP1 cell CPT	TDP1 cell noCPT	HT1080NT lethal
COc1cccc(-n2nnnc2S(C)(=O)=O)c1	-92	?	7.3µM	2.1µM	2.6µM	?
COc1ccc(NC(=O)CSc2ccccc2)c([N+](=O)[O-])c1	.	?	.	.	29µM	?
CCCC(=O)N1CCN(c2ccc(NC(=O)c3cc4ccccc4o3)cc2Cl)CC1	-111	2.3µM	21µM	3.3µM	3.7µM	18µM
CCCCCC(=O)N1C[C@H](n2cc(C3CC3)nn2)[C@@H](O)C[C@@H]1c1ccc(Cl)cc1	.	/	.	?	13µM	.
COCC(=O)N1CCC2(CCCN(Cc3nccs3)C2)CC1	/	/	/	.	.	/
O=C(O)c1nc2cc(Cl)c(Cl)cc2[nH]c1=O	/	/	/	.	.	/
O=C(Cn1c(=O)nc(-c2ccccc2)c2ccccc21)NCCCc1ccccc1	/	/	/	.	?	/
COc1ccc(C2CC(=O)c3cc(-c4nc(-c5cccc([N+](=O)[O-])c5)cs4)c(=O)n(-c4ccccc4C)c3C2)cc1 (stereo not given)	/	/	/	.	.	/
O=C(/C=C/c1ccccc1[N+](=O)[O-])NCCN1C(=O)S/C(=C\c2ccc(F)cc2)C1=O	.	?	.	.	.	.
CCOc1cccc2cc(-c3cn4cc(C)ccc4n3)c(=O)oc12	.	?	.	?	?	.
CC(=O)N(CCC(Cc1ccccc1)c1ccc2c(c1)OCO2)Cc1ccccc1F (stereo not given)	.	.	.	?	?	.
Cc1ccc(NC(=O)CN(C)C(=O)c2ccccc2OCc2c(C)noc2C)cc1	.	?	.	.	.	.
COc1cccc(NC(=O)c2cc(-c3ccncc3)nc3c(C)cc(C)cc23)c1	.	?	?	?	23µM	.
CC1=C(C(=O)N2CCCCCC2)CC(CC(=O)NCCCN(C)C)C(=O)N1Cc1ccc(C(C)(C)C)cc1 (stereo not given)	/	/	?	8.3µM	?	?
O=C(Nc1nc2c(Br)cccc2s1)C1CC1	?	.	.	.	?	.
COc1ccccc1OCc1nnc(SCC(=O)Nc2nnc(C3CC3)s2)n1C	.	.	.	.	?	.
CSc1cccc(NC(=O)CCS(=O)(=O)c2cccc3nonc23)c1	.	.	.	.	.	.
CC(=O)N1CCN(c2nc3cc(C)ccc3cc2CN(C(=O)c2cccc3ccccc23)C2CC2)CC1	/	/	/	.[9.04 µM]	?	/
Cc1cc(C)cc(NC(=O)CS(=O)(=O)c2cccc3nsnc23)c1	.	.	.	.	.	.
COc1ccc(COc2cccc(C=O)c2)cc1	.	?	.	3.7µM	4.6µM	.
CCc1[nH]nc2c1C(C1C=CCCC1)C(C#N)=C(N)O2 (stereo not given)	-54	?	.	23µM	21µM	.
CC[C@H]1OC(=O)C[C@@H](O)[C@H](C)[C@@H](O[C@@H]2O[C@H](C)[C@@H](O)[C@H](N(C)C)[C@H]2O)[C@@H](CCN2C[C@H](C)C[C@H](C)C2)C[C@@H](C)C(=O)/C=C/C(C)=C/[C@@H]1CO[C@@H]1O[C@H](C)[C@@H](O)[C@@H](OC)[C@H]1OC	/	/	/	.	.	/
CCC(C)(C)NC(=O)CCn1c(-c2ccccc2)cc(C(C)=O)c1C	.	.	.	.	?	.
Cc1ccc(-c2cc(C(F)F)n3ncc(C(=O)N4CCCCC4c4cccnc4)c3n2)cc1 (stereo not given)	.	18µM	.	?	?	.
CCC(=O)Nc1nc(-c2ccc3c(c2)OCCO3)cs1	?	?	.	?	.	.
SMILES	IL1B secr inh	ELG1 repair inh	HT1080 IDH1KD tx	TDP1 cell CPT	TDP1 cell noCPT	HT1080NT lethal
O=C(c1ccc(C(F)(F)F)cc1)C1CCCN(C(=O)CCN2CCCO2)C1 (stereo not given)	.	.	.	.	?	.
O=C(CNC(=O)c1ccccc1)N/N=C/C=C/c1ccccc1	.	.	.	.	.	.
Cc1ccc(Nc2nc(Nc3ccc(C)c(C)c3)nc(N3CCOCC3)n2)cc1C	/	/	/	15µM	10µM	/
OCCC1CN(CCCc2ccccc2)CCN1Cc1ccc(F)cc1 (stereo not given)	.	.	.	.	.	.
O=[N+]([O-])c1ccc(Nc2ccc(Cl)cc2)nc1	-56.6	.	?	.	.	.
CC1CCCC(C)N1C(=O)COC(=O)c1cccs1 (stereo not given)	.	?	.	.	.	.
O=C(NCc1cccc(Cl)c1)C1CCCN(c2nn3cc(-c4ccc(F)cc4)nc3s2)C1 (stereo not given)	/	/	/	?	23.1µM	/
